Experimental data: paper PMC8384837, “Expanding the binding specificity for RNA recognition by a PUF domain”

Columns and labels:
Experiment in all cases: yeast three-hybrid, YBZ-1, SC-Leu-His + 0.5 mM 3-AT, 4 days
Settings in all cases: tags: N-Gal4 AD-HA kept; label: inside an RPR1-promoter hybrid RNA with tandem MS2 sites; ssRNA
PUM1 PUF domain R6-SWQ = molecular target: T1, PUM1 PUF domain R6-SWQ (Homo sapiens, UniProt Q14671 828-1176, N1043S;Y1044W)
T1 sequence: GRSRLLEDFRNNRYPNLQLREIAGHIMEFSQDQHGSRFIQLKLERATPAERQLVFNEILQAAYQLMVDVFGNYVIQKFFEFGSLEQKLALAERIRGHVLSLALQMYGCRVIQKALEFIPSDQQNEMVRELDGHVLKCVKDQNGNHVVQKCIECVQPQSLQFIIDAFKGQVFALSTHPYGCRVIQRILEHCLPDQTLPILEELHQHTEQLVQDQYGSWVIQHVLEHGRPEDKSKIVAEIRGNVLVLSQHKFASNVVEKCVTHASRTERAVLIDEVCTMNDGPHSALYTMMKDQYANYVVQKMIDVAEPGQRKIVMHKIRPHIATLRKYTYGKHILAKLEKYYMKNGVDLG
Outline: (§1)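 Each repeat of the Pumilio-1 PUF domain was randomized at its three base-contacting residues, and these libraries were co-expressed from a centromeric plasmid with matching RNA elements in strain YBZ-1. After four days on SC-Leu (input) or SC-Leu-His + 0.5 mM 3-AT (selection), the repeat regions were PCR-amplified and Illumina-sequenced. The interaction score compares variant frequency between input and selection as a log change, computed in log2 with a pseudocount of 1 for absent variants.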

PUM1 PUF domain R3-TRP = PUM1 PUF domain R3-TRP (Homo sapiens, UniProt Q14671 828-1176, C935T;Q939P)
Outline: as §1

PUM1 PUF domain R5-LHR = PUM1 PUF domain R5-LHR (Homo sapiens, UniProt Q14671 828-1176, C1007L;R1008H;Q1011R)
Outline: as §1

PUM1 PUF domain R3-FWR = PUM1 PUF domain R3-FWR (Homo sapiens, UniProt Q14671 828-1176, C935F;R936W;Q939R)
Outline: as §1

PUM1 PUF domain R8-TRR = PUM1 PUF domain R8-TRR (Homo sapiens, UniProt Q14671 828-1176, N1122T;Y1123R;Q1126R)
Outline: as §1

PUM1 PUF domain R3-GFD = PUM1 PUF domain R3-GFD (Homo sapiens, UniProt Q14671 828-1176, C935G;R936F;Q939D)
Outline: as §1

PUM1 PUF domain R3-PRE = PUM1 PUF domain R3-PRE (Homo sapiens, UniProt Q14671 828-1176, C935P;Q939E)
Outline: as §1

PUM1 PUF domain R1-KKT = PUM1 PUF domain R1-KKT (Homo sapiens, UniProt Q14671 828-1176, S863K;R864K;Q867T)
Outline: as §1

PUM1 PUF domain R7-CCR = PUM1 PUF domain R7-CCR (Homo sapiens, UniProt Q14671 828-1176, S1079C;N1080C;E1083R)
Outline: as §1

PUM1 PUF domain R4-PHQ = PUM1 PUF domain R4-PHQ (Homo sapiens, UniProt Q14671 828-1176, N971P)
Outline: as §1

PUM1 PUF domain R4-FNL = PUM1 PUF domain R4-FNL (Homo sapiens, UniProt Q14671 828-1176, N971F;H972N;Q975L)
Outline: as §1

PUM1 PUF domain R4-AWP = PUM1 PUF domain R4-AWP (Homo sapiens, UniProt Q14671 828-1176, N971A;H972W;Q975P)
Outline: as §1

PUM1 PUF domain R5-SEQ = PUM1 PUF domain R5-SEQ (Homo sapiens, UniProt Q14671 828-1176, C1007S;R1008E)
Outline: as §1

PUM1 PUF domain R5-KAL = PUM1 PUF domain R5-KAL (Homo sapiens, UniProt Q14671 828-1176, C1007K;R1008A;Q1011L)
Outline: as §1

PUM1 PUF domain R5-NIA = PUM1 PUF domain R5-NIA (Homo sapiens, UniProt Q14671 828-1176, C1007N;R1008I;Q1011A)
Outline: as §1

PUM1 PUF domain R2-VYP = PUM1 PUF domain R2-VYP (Homo sapiens, UniProt Q14671 828-1176, N899V;Q903P)
Outline: as §1

PUM1 PUF domain R7-CWP = PUM1 PUF domain R7-CWP (Homo sapiens, UniProt Q14671 828-1176, S1079C;N1080W;E1083P)
Outline: as §1

For “GGCUAGAACUAGUGGAUCCCCCGGCGCCCGGCGGCUCGAGCCCGGGUAAGUGAAAAUAGUCUGCAUGCCGCCGGGCGCCAUGCCUGCAGGUCGACUCUAGAAAACAUG”, the binding signal (PUM1 PUF domain R6-SWQ) was 2.27 log2 enrichment (interaction score).
For “GGCUAGAACUAGUGGAUCCCCCGGCGCCCGGCGGCUCGAGCCCGGGUAAGUGGAAAUAGUCUGCAUGCCGCCGGGCGCCAUGCCUGCAGGUCGACUCUAGAAAACAUG”, the binding signal (PUM1 PUF domain R6-SWQ) was 3.61 log2 enrichment (interaction score).
“GGCUAGAACUAGUGGAUCCCCCGGCGCCCGGCGGCUCGAGCCCGGGUAAGUGUAAAUAGUCUGCAUGCCGCCGGGCGCCAUGCCUGCAGGUCGACUCUAGAAAACAUG” was tested, and the binding signal (PUM1 PUF domain R3-TRP) was 4.51 log2 enrichment (interaction score), the binding signal (PUM1 PUF domain R5-LHR) was 3.11 log2 enrichment (interaction score) and the binding signal (PUM1 PUF domain R3-FWR) was 0.88 log2 enrichment (interaction score). For the same sequence, the binding signal (PUM1 PUF domain R8-TRR) was 1.14 log2 enrichment (interaction score), the binding signal (PUM1 PUF domain R3-GFD) was 5.65 log2 enrichment (interaction score) and the binding signal (PUM1 PUF domain R3-PRE) was 3.66 log2 enrichment (interaction score).
With “GGCUAGAACUAGUGGAUCCCCCGGCGCCCGGCGGCUCGAGCCCGGGUAAGUGUAAUUAGUCUGCAUGCCGCCGGGCGCCAUGCCUGCAGGUCGACUCUAGAAAACAUG” the binding signal (PUM1 PUF domain R3-TRP) was 1.29 log2 enrichment (interaction score) and the binding signal (PUM1 PUF domain R3-FWR) was 2.94 log2 enrichment (interaction score).
In the case of “GGCUAGAACUAGUGGAUCCCCCGGCGCCCGGCGGCUCGAGCCCGGGUAAGUGUAAAUCGUCUGCAUGCCGCCGGGCGCCAUGCCUGCAGGUCGACUCUAGAAAACAUG”, the binding signal (PUM1 PUF domain R1-KKT) was 3.84 log2 enrichment (interaction score).
In the case of “GGCUAGAACUAGUGGAUCCCCCGGCGCCCGGCGGCUCGAGCCCGGGUAAGUCUAAAUAGUCUGCAUGCCGCCGGGCGCCAUGCCUGCAGGUCGACUCUAGAAAACAUG”, the binding signal (PUM1 PUF domain R7-CCR) was 3.07 log2 enrichment (interaction score).
In the case of “GGCUAGAACUAGUGGAUCCCCCGGCGCCCGGCGGCUCGAGCCCGGGUAAGUGUAUAUAGUCUGCAUGCCGCCGGGCGCCAUGCCUGCAGGUCGACUCUAGAAAACAUG”, the binding signal (PUM1 PUF domain R4-PHQ) was 7.3 log2 enrichment (interaction score), the binding signal (PUM1 PUF domain R4-FNL) was 3.56 log2 enrichment (interaction score) and the binding signal (PUM1 PUF domain R4-AWP) was 6.43 log2 enrichment (interaction score).
In the case of “GGCUAGAACUAGUGGAUCCCCCGGCGCCCGGCGGCUCGAGCCCGGGUAAGUGUACAUAGUCUGCAUGCCGCCGGGCGCCAUGCCUGCAGGUCGACUCUAGAAAACAUG”, the binding signal (PUM1 PUF domain R4-PHQ) was 2.14 log2 enrichment (interaction score), the binding signal (PUM1 PUF domain R4-FNL) was 1.89 log2 enrichment (interaction score) and the binding signal (PUM1 PUF domain R4-AWP) was 5.02 log2 enrichment (interaction score).
“GGCUAGAACUAGUGGAUCCCCCGGCGCCCGGCGGCUCGAGCCCGGGUAAGCGUAAAUAGUCUGCAUGCCGCCGGGCGCCAUGCCUGCAGGUCGACUCUAGAAAACAUG” was tested, and the binding signal (PUM1 PUF domain R8-TRR) was 2.73 log2 enrichment (interaction score).
For “GGCUAGAACUAGUGGAUCCCCCGGCGCCCGGCGGCUCGAGCCCGGGUAAGUGUGAAUAGUCUGCAUGCCGCCGGGCGCCAUGCCUGCAGGUCGACUCUAGAAAACAUG”, the binding signal (PUM1 PUF domain R5-SEQ) was 3.78 log2 enrichment (interaction score).
With “GGCUAGAACUAGUGGAUCCCCCGGCGCCCGGCGGCUCGAGCCCGGGUAAGUGUAAGUAGUCUGCAUGCCGCCGGGCGCCAUGCCUGCAGGUCGACUCUAGAAAACAUG” the binding signal (PUM1 PUF domain R3-PRE) was 4.92 log2 enrichment (interaction score).
In the case of “GGCUAGAACUAGUGGAUCCCCCGGCGCCCGGCGGCUCGAGCCCGGGUAAGUGUCAAUAGUCUGCAUGCCGCCGGGCGCCAUGCCUGCAGGUCGACUCUAGAAAACAUG”, the binding signal (PUM1 PUF domain R5-KAL) was 3.48 log2 enrichment (interaction score).
“GGCUAGAACUAGUGGAUCCCCCGGCGCCCGGCGGCUCGAGCCCGGGUAAGUGUUAAUAGUCUGCAUGCCGCCGGGCGCCAUGCCUGCAGGUCGACUCUAGAAAACAUG” was tested, and the binding signal (PUM1 PUF domain R5-KAL) was 3.43 log2 enrichment (interaction score) and the binding signal (PUM1 PUF domain R5-NIA) was 4.96 log2 enrichment (interaction score).
With “GGCUAGAACUAGUGGAUCCCCCGGCGCCCGGCGGCUCGAGCCCGGGUAAGUGUAAAAAGUCUGCAUGCCGCCGGGCGCCAUGCCUGCAGGUCGACUCUAGAAAACAUG” the binding signal (PUM1 PUF domain R2-VYP) was 3.97 log2 enrichment (interaction score).
“GGCUAGAACUAGUGGAUCCCCCGGCGCCCGGCGGCUCGAGCCCGGGUAAGUUUAAAUAGUCUGCAUGCCGCCGGGCGCCAUGCCUGCAGGUCGACUCUAGAAAACAUG” was tested, and the binding signal (PUM1 PUF domain R7-CWP) was 4.38 log2 enrichment (interaction score).
